Source: PubChem BioAssay (NCI)
The panel holds about 83,000 compounds, 20% with a hit somewhere; the sample as a whole holds those more often.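 The endpoint reported here, percent growth, reads 100 for growth as untreated, 0 for no net growth and -100 for all cells dead.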 A number with no mark means an inactive call. The source made the active and inactive calls. The calls were made as follows: active = growth percent below 10; inactive = the rest.

Columns and labels:
Assay in all cases: NCI-60 one-dose screen, 48 h (100 = growth as untreated, 0 = no growth, -100 = all killed)
Conditions in all cases: 10 µM unless noted
SR leukemia = system: SR leukemia
RPMI-8226 leukemia = system: RPMI-8226 leukemia
OVCAR-8 ovarian = system: OVCAR-8 ovarian
OVCAR-5 ovarian = system: OVCAR-5 ovarian
OVCAR-4 ovarian = system: OVCAR-4 ovarian
SK-OV-3 ovarian = system: SK-OV-3 ovarian
IGROV1 ovarian = system: IGROV1 ovarian
OVCAR-3 ovarian = system: OVCAR-3 ovarian
HS 578T breast = system: HS 578T breast
NCI/ADR-RES ovarian = system: NCI/ADR-RES ovarian

SMILES | growth (SR leukemia) | growth (RPMI-8226 leukemia) | growth (OVCAR-8 ovarian) | growth (OVCAR-5 ovarian) | growth (OVCAR-4 ovarian) | growth (SK-OV-3 ovarian) | growth (IGROV1 ovarian) | growth (OVCAR-3 ovarian) | growth (HS 578T breast) | growth (NCI/ADR-RES ovarian)
NC(=NCc1ccccc1)C(N=Nc1ccccc1)C(=O)NCc1ccccc1 (stereo not given) | 19.1% | 90.9% | 31.1% | 100% | 76.5% | 95.6% | 81.5% | 88.8% | 64% | 50.2%
O=C(Nc1cccc(C(=O)N2CCc3ccc(Cl)cc32)c1)c1ccco1 | 20.4% | 34.6% | 51.5% | 70.7% | 70.5% | 82.6% | 31.1% | 18.2% | 28.9% | 24.2%
Nc1n[nH]c2cccc(C#Cc3cccc(C(=O)Nc4cccc(C(F)(F)F)c4)c3)c12 | 72% | 58.9% | 76.3% | 57.6% | 66.2% | 59.6% | 30.3% | 73.8% | 40.5% | 80.6%
CC(C)(C)c1ccc(NS(=O)(=O)c2ccc3nc(NC(=O)c4cnccn4)[nH]c3c2)cc1 | 4.26% (active) | 24.3% | 45.6% | 57% | 37% | 53.5% | 37.4% | -12.3% (active) | -1.91% (active) | 30.6%
CC(=O)[C@@H]1CC[C@]2(C(N)=O)CC[C@]3(C)[C@H](CC[C@@H]4[C@@]5(C)CCCNC(C)(C)[C@@H]5CC[C@]43C)[C@@H]12 | 43.7% | 61.7% | 98% | 91.5% | 84.6% | 108% | 93.6% | 89.3% | 84.4% | 90.6%
CN1C(N2CCN(S(=O)(=O)c3ccccc3)CC2)=NS(=O)(=O)c2ccccc21 | 32.2% | 98.4% | 80% | 97.9% | 111% | 109% | -25.4% (active) | 101% | 82.5% | 99.7%
N#Cc1cc(-c2nc3ccccc3s2)c(=O)n(NS(=O)(=O)c2ccccc2)c1N | 108% | 103% | 106% | 102% | 107% | 90.3% | 98.7% | 114% | 101% | 105%
COc1ccc(Cc2cnc(NC(=O)c3ccc4c(c3)OCCO4)s2)cc1 | 3.32% (active) | 15.8% | 16.9% | 26.1% | 41.2% | 33.4% | 20.2% | 6.58% (active) | 31.7% | -1.17% (active)
Cc1ccc(-c2[nH][nH]c(=O)c2-c2nc3ccccc3s2)cc1 | 97.9% | 96.9% | 105% | 94.4% | 105% | 104% | 106% | 111% | 97.3% | 98%
COC(=O)/C=C1\S/C(=N\NC(=O)c2cc3ccc2/C=C\c2ccc(cc2)/C=C\3)N(c2ccccc2)C1=O | -15.6% (active) | -20.9% (active) | 40.7% | 48.2% | 29.4% | 135% | 5.97% (active) | -6.25% (active) | 77.9% | 31.4%
OCc1cnccc1NCCCCOc1ccc(Oc2ccccc2)cc1 | 31.7% | 24.7% | 65.1% | 84.1% | 63.2% | 87.2% | 72.7% | 66.6% | 59.6% | 65.8%
Cc1cc2nc3c4cc([N+](=O)[O-])ccc4n(CCN(C)C)c3nc2cc1C | -16.7% (active) | -36.4% (active) | 8.77% (active) | -8.87% (active) | 9.25% (active) | 8.97% (active) | -33.6% (active) | -8.29% (active) | 20.7% | -13.4% (active)
CN(C)CC(O)c1ccc(/C=C/c2ccc(Cl)cc2)cc1 (stereo not given) | -38.8% (active) | -8.89% (active) | -34.2% (active) | 2.11% (active) | 25.2% | 52.8% | -57.8% (active) | -64.8% (active) | -26.3% (active) | 5.74% (active)
CCOC(=O)Oc1c(OC)cc(C(=O)c2ccc(OC)c(OC(=O)CCl)c2OC)cc1OC | 29.4% | 18.4% | 25.5% | 77% | 79.8% | 19.7% | 40.4% | -18.4% (active) | 15.2% | -5.85% (active)
O=C(/C=C(/C=C/c1coc2ccccc12)OB(F)F)/C=C/c1coc2ccccc12 | 48.8% | 84.9% | 87.7% | 113% | 107% | 122% | 97.5% | 58.2% | 91.4% | 102%
COc1ccc(/C=C/c2nc(Nc3ccc(S(=O)(=O)Nc4cc(C)on4)cc3)c3ccccc3n2)cc1 | 45.4% | 67.9% | 61.3% | 71.1% | 73.4% | 77.4% | 78% | 83.7% | 80.3% | 75.7%
CC(=O)N1c2ccccc2NC2=C(C(=O)NC2(C)C)C1c1ccco1 (stereo not given) | 29.1% | 63.1% | 100% | 95.1% | 93.8% | 95.6% | 56.7% | 97.1% | 83.3% | 102%
O=C(/C=C/c1ccc[nH]1)c1ccc(-n2ccc(C(F)(F)F)n2)c(F)c1 | 80.3% | -6.08% (active) | 95.6% | 90.9% | 99.2% | 121% | 93.4% | 99.8% | 98% | 93.1%
CN1C(=O)NC(c2ccc3c(c2)OCO3)C=C1c1ccccc1 (stereo not given) | 23.3% | 65.5% | 93.6% | 93.9% | 97.5% | 94.1% | 78.7% | 91.1% | 101% | 98.8%
O=[N+]([O-])c1cc(Br)c2cccc3c2c1CC3 | 93.3% | 109% | 97% | 99.4% | 104% | 114% | 111% | 108% | 130% | 114%
N#C/C(=C\c1ccccn1)c1nc2cc(Cl)ccc2s1 | 40.3% | 59.3% | 73.1% | 96.8% | 71.5% | 62.9% | 42% | 75.4% | 53.7% | 77%
CCCCCN1C=C/C(=C\C(=O)N(C)c2ccc(Oc3ccccc3)cc2)c2ccccc21 | 82.1% | 68.6% | 80.3% | 92.9% | 58.3% | 87.3% | 58.1% | 83.6% | 99.5% | 100%
N#Cc1c(NC(=O)NCc2ccccc2)sc2c1CCCC2 | 23.3% | 17.7% | 26.8% | 46% | 48.4% | 35.1% | 28.8% | -15.7% (active) | 9.64% (active) | 11.1%
Cc1cccc(-c2cn3ccnc3c(-c3ccc4ncn(Cc5ccccc5)c4c3)n2)c1 | 89% | 62.5% | 88.5% | 93.4% | 80.7% | 102% | 90.5% | 86% | 91.5% | 87.9%
CC(=O)O[C@H]1Cc2c([nH]c3ccccc23)[C@@H](c2ccc(Cl)cc2)N1C(=O)CCNC(C)(C)C | 3.79% (active) | 44.2% | 83.4% | 59.6% | 64.6% | 90.5% | 24.6% | 70.8% | 62.3% | 91.8%
CCCOc1ccc(/C=N/Nc2cc(C)nc3ccc(Br)cc23)cc1 | -1.3% (active) | 58.9% | 88.2% | 111% | 88.1% | 90.9% | 90.4% | 99.8% | 106% | 97.2%
